Measurements from PubChem BioAssay AID1159580 (chemical genetic matrix, 2015).
In all, about 5,500 compounds went through this assay and about 2,000 (36%) were called active. Not shown: some 18% with an inconclusive outcome. No stated cut-off is given here; in the data, active means normalized growth mostly below about 0.91 (no sharp cut-off); inconclusive means no clear call, values can overlap the other calls; inactive means mostly above about 0.92. Some of the results follow.

Experiment: chemical genetic growth profiling, strain panel (AID 1159580);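 further: tested at 20 µM; growth read once vehicle control cultures reached saturation at 30 °C; 1 = growth at the plate median or of vehicle wells; lower values mean less growth of the strain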
Conditions: S. cerevisiae deletion strains, growth OD

Measured: normalized growth

C=C1C(=O)OC2CC1C(OC(C)=O)C/C(C)=C/CC/C(C)=C/CC[C@]2(C)O (stereo partly specified)
inactive: locus YAL013W, strain DEP1, hits give low values 0.999 | locus YAL021C, strain ccr4, hits give low values 0.964 | locus YAL026C, strain drs2, hits give low values 0.987 | locus YAL030W, strain snc1, hits give low values 0.984 | locus YBL061C, strain skt5, hits give low values 1.01 | locus YBR009C, strain hhf1, hits give low values 1.01 | locus YBR021W, strain FUR4, hits give low values 1.03 | locus YBR023C, strain chs3, hits give low values 1.01 | locus YBR171W, strain sec66, hits give low values 0.994 | locus YBR229C, strain ROT2, hits give low values 1.02 | locus YBR231C, strain swc5, hits give low values 1.01 | locus YBR279W, strain paf1, hits give low values 0.996 | locus YCL011C, strain gbp2, hits give low values 1 | locus YCL016C, strain dcc1, hits give low values 1 | locus YCL029C, strain bik1, hits give low values 1.02 | locus YCL061C, strain MRC1, hits give low values 0.993 | locus YCL069W, strain vba3, hits give low values 0.987 | locus YCR088W, strain abp1, hits give low values 0.991 | locus YDL005C, strain med2, hits give low values 0.992 | locus YDL035C, strain GPR1, hits give low values 1.01 | locus YDL040C, strain nat1, hits give low values 0.981 | locus YDL074C, strain BRE1, hits give low values 1 | locus YDL101C, strain DUN1, hits give low values 1.01 | locus YDL185W, strain tfp1, hits give low values 1.02 | locus YDL192W, strain arf1, hits give low values 1 | locus YDR001C, strain nth1, hits give low values 0.982 | locus YDR069C, strain doa4, hits give low values 1.01 | locus YDR101C, strain arx1, hits give low values 1.03 | locus YDR137W, strain rgp1, hits give low values 0.935 | locus YDR150W, strain NUM1, hits give low values 1 | locus YDR159W, strain sac3, hits give low values 1.03 | locus YDR162C, strain NBP2, hits give low values 1.02 | locus YDR195W, strain ref2 1.02 | locus YDR297W, strain sur2, hits give low values 0.997 | locus YDR318W, strain mcm21, hits give low values 1 | locus YDR334W, strain swr1, hits give low values 1.01 | locus YDR335W, strain msn5, hits give low values 0.985 | locus YDR388W, hits give low values 1.01 | locus YDR392W, strain spt3, hits give low values 0.977 | locus YDR502C, strain sam2, hits give low values 1.03 | locus YEL003W, strain gim4, hits give low values 1.01 | locus YEL037C, strain rad23, hits give low values 0.99 | locus YEL061C, strain CIN8 (second series), hits give low values 0.994 | locus YEL061C, strain CIN8, hits give low values 1.02 | locus YER015W, strain faa2, hits give low values 1 | locus YER016W, strain bim1, hits give low values 0.992 | locus YER110C, hits give low values 1.02 | locus YER111C, strain swi4, hits give low values 0.995 | locus YER155C, strain BEM2 (second series), hits give low values 1.03 | locus YER155C, strain BEM2, hits give low values 1 | locus YER167W, strain BCK2, hits give low values 1.01 | locus YFR010W, strain ubp6, hits give low values 0.995 | locus YGL078C, strain dbp3, hits give low values 1.01 | locus YGL086W, strain mad1, hits give low values 1.02 | locus YGL167C, strain pmr1, hits give low values 0.988 | locus YGL173C, strain kem1, hits give low values 1.01 | locus YGL227W, strain vid30, hits give low values 0.989 | locus YGL240W, strain doc1, hits give low values 1.02 | locus YGL248W, strain PDE1, hits give low values 1.02 | locus YGL253W, strain hxk2, hits give low values 0.923 | locus YGR135W, strain pre9, hits give low values 1 | locus YGR252W, strain gcn5, hits give low values 1.01 | locus YHR013C, strain ard1, hits give low values 0.979 | locus YHR027C, strain rpn1, hits give low values 0.99 | locus YHR030C, strain SLT2, hits give low values 1.02 | locus YHR079C, strain IRE1 (second series), hits give low values 1.01 | locus YHR094C, strain hxt1, hits give low values 1.01 | locus YHR129C, strain ARP1, hits give low values 1.01 | locus YHR142W, strain chs7, hits give low values 1.01 | locus YHR200W, strain rpn10, hits give low values 1.02 | locus YIL066C, strain RNR3, hits give low values 1.01 | locus YIL073C, strain SPO22, hits give low values 0.983 | locus YIL125W, strain kgd1, hits give low values 1.01 | locus YIR030C, strain dcg1, hits give low values 1.01 | locus YJL092W, strain hpr5, hits give low values 0.988 | locus YJL095W, strain BCK1 (second series), hits give low values 0.998 | locus YJL095W, strain BCK1, hits give low values 1 | locus YJL115W, strain asf1, hits give low values 0.982 | locus YJL129C, strain trk1, hits give low values 1.01 | locus YJL134W, strain LCB3, hits give low values 1 | locus YJL154C, strain vps35, hits give low values 0.982 | locus YJL164C, strain tpk1, hits give low values 0.981 | locus YJL166W, strain qcr8, hits give low values 1 | locus YJL168C, strain set2, hits give low values 1.03 | locus YJL187C, strain SWE1 (second series), hits give low values 1.01 | locus YJL187C, strain SWE1, hits give low values 0.978
